Experimental findings from PubChem BioAssay (NCATS) are described below.

Experiment [1] in a line: Primary qHTS for inhibitors of SARS-S pseudo-typed particle cell entry (AID 1479145). Also: nearly all actives have a fitted effect of over 45% in size. Also: potency is read from the fitted curve at half-maximal effect. As to activity change, negative = inhibition: % is scaled to controls: 0 for no effect and ±100 for the full control effect. The conditions noted are these: outcome: dose series up to 57.1 µM unless noted.
Experiment [2] is described as follows: Primary qHTS for Huh7 cytotoxicity: counterscreen for inhibitors of MERS-S pseudotyped particle cell entry (AID 1479147). Also: potency is read from the fitted curve at half-maximal effect. The conditions noted are these: outcome: dose series up to 57.1 µM unless noted.
Experiment [3] is described as follows: Primary qHTS for inhibitors of MERS-S pseudo-typed particle cell entry (AID 1479149). Also: nearly all actives have a fitted effect of over 60% in size. Also: potency is read from the fitted curve at half-maximal effect. As to activity change, negative = inhibition: % is scaled to controls: 0 for no effect and ±100 for the full control effect. The conditions noted are these: outcome: dose series up to 57.1 µM unless noted.
The nature of experiment [4]: Primary qHTS to identify inhibitors of SARS-CoV-2 cell entry (AID 1645846). Also: nearly all actives have a fitted effect of over 45% in size. Also: potency is read from the fitted curve at half-maximal effect. The conditions noted are these: SARS-CoV-2 pseudovirus cell entry assay, luminescence; activity change, negative = inhibition: at 57.1 µM (top of the series) unless noted. The procedure, abridged: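 Entry measured by luciferase signal 48 h after adding SARS-CoV-2-S pseudotyped MLV particles to HEK293-ACE2 cells preincubated 1 h with compounds. Normalisation: bald particles and spike particles.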

The nature of experiment [5]: Cytotoxicity counterscreen for inhibitors of SARS-CoV-2 cell entry (AID 1645845). Also: nearly all actives have a fitted effect of over 50% in size. Particulars: outcome: dose series up to 57.1 µM unless noted. The procedure, abridged:
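48 h compound treatment (after 1 h preincubation), HEK293-ACE2 cells, 37 C/5% CO2; ATP luminescence endpoint; normalized to cell wells and media blanks.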

A short description of experiment [6]: Primary qHTS for Vero E6 cytotoxicity: counterscreen for inhibitors of SARS-S pseudo-typed particle cell entry (AID 1479150). The conditions noted are these: outcome: dose series up to 57.1 µM unless noted.
For experiment [7], the target named is Glutathione peroxidase 1 (Homo sapiens) (UniProt P07203). The experiment can be described thus: Primary qHTS Assay for Inhibitors of Recombinant Selenoprotein Glutathione Peroxidase 1 (GPX1) (AID 1845191; active = well fitted inhibition curve with a large enough effect; also: nearly all actives have a fitted effect of over 65% in size). The procedure, abridged: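 10 nM GPX1 + cpd, 30 min RT; start w/ 1 mM GSH, 0.5 mM cumene hydroperoxide, 0.5 mM NADPH, 100 nM GR, 0.01% BSA; buffer 50 mM Tris-HCl pH 7.5, 2 mM EDTA, 150 mM NaCl; Fl 340/450, 0 & 15 min.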
Sequence of Glutathione peroxidase 1 (Homo sapiens) (P07203 whole entry, looked up): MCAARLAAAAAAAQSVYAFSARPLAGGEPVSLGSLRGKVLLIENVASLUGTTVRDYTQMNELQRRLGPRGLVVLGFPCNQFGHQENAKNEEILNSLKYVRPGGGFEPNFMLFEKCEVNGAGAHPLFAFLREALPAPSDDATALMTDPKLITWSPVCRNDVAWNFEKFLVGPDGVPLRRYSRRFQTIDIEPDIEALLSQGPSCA

Experiment [8] has as its target Phospholipid hydroperoxide glutathione peroxidase GPX4 (Homo sapiens) (UniProt P36969). The experiment is described as follows: Primary qHTS Assay for Inhibitors of Recombinant Selenoprotein Glutathione Peroxidase 4 (GPX4) (AID 1845192; active = well fitted inhibition curve with a large enough effect; also: nearly all actives have a fitted effect of over 65% in size). The method, boiled down:
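NADPH consumption, followed by fluorescence at 340/450 nm between 0 and 15 min, reports GPX4 activity via coupled glutathione reductase (100 nM). Enzyme 200 nM was pre-exposed to compound 30 min; 0.5 mM cumene hydroperoxide and 1 mM GSH served as substrates.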

Experiment [9] in a line: VSVG counterscreen qHTS to identify inhibitors of SARS-CoV-2 cell entry (AID 1645847). Also: nearly all actives have a fitted effect of over 65% in size. Also: potency is read from the fitted curve at half-maximal effect. As to activity change, negative = inhibition: % is scaled to controls: 0 for no effect and ±100 for the full control effect. The method, boiled down: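 Luminescence read after 48 h infection at 37 C with VSV-G-pseudotyped MLV particles, following 1 h compound exposure of Expi293F cells stably expressing human ACE2; scaled between bald particle and VSV-G particle wells.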
Experiment [10] deals with Peroxisome proliferator-activated receptor delta (Homo sapiens) (UniProt Q03181). The experiment is described as follows: qHTS assay for small molecule agonists of peroxisome proliferator-activated receptor delta signaling (AID 588534).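 Also: 0% = DMSO basal wells and 100% = positive control agonist at 10 µM.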 The method, boiled down:
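Cell-based beta-lactamase reporter assay run in agonist mode: cells seeded and incubated 5 hrs at 37 C, compounds added and incubated 18 hrs at 37 C. CCF4 dye fluorescence read after 2 hrs at RT; EC50 and efficacy from Hill fits.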

Experiment [11] can be described thus: Confirmatory qHTS to identify inhibitors of SARS-CoV-2 cell entry (AID 1645844). Also: potency is read from the fitted curve at half-maximal effect; nearly all actives have a fitted effect of over 45% in size. The method, boiled down:
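Luminescence from a luciferase reporter, read 48 hr after pseudotyped-particle addition, gives entry signal, normalised to spike-bearing PP wells and bald PP lacking fusion protein wells. Cells are Expi293F stably expressing human ACE2, compound-pretreated 1 hr.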

Experiment [12] is described as follows: NCATS anti-infectives library activity on the primary C. elegans qHTS viability assay (AID 1745855). The procedure, abridged: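 Viability is taken from GFP fluorescence of PE254-GFP-FLuc C. elegans imaged by laser cytometry over 7 days. Ten L1 worms per well grow at 21 °C on TOP10 E. coli capsules with titrated compound; levamisole marks toxicity.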

The structures appear in SMILES notation. Results filed as inconclusive are left out. Active and inactive are the calls of the source. Unless noted, calls follow the shape of the full dose curve.

Sequence of Peroxisome proliferator-activated receptor delta (Homo sapiens) (Q03181 whole entry, looked up): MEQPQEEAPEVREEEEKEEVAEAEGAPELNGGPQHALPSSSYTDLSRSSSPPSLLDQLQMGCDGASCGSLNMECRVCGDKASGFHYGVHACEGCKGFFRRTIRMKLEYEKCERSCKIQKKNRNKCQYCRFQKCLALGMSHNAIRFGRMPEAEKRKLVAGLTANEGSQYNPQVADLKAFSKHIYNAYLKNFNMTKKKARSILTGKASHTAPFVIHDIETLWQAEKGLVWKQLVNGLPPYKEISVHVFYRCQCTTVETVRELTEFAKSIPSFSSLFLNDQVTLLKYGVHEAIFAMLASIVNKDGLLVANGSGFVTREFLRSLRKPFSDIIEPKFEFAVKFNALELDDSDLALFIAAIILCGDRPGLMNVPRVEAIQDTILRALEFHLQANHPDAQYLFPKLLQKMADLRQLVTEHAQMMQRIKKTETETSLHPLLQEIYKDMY
Sequence of Phospholipid hydroperoxide glutathione peroxidase GPX4 (Homo sapiens) (P36969 whole entry, looked up): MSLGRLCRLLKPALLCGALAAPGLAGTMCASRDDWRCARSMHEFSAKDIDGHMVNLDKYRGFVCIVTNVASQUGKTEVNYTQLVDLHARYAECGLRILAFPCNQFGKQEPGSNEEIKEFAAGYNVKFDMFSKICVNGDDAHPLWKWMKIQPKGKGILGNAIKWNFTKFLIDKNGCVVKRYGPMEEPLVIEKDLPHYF

Regarding `CC(=O)OCC(=O)[C@@]1(O)CC[C@H]2[C@@H]3C[C@H](C)C4=CC(=O)C=C[C@]4(C)[C@H]3[C@@H](O)C[C@@]21C`, the Potency entry in experiment [1], in [2], in [3] and in experiment [4] was “inactive” throughout.
Turning to `CCCCCCCCCCCC[n+]1ccc2ccccc2c1`, the figures for the Potency in experiment [1], in experiment [3] and in [4] were 2.82 µM (active), 5.62 µM (active) and 3.16 µM (active), respectively. Further, the Potency entry in experiment [2] is “inactive”.
Turning to `O=C(OCc1ccccc1)c1cccnc1`, the Potency entry in [1], in [2], in experiment [3] and in [5] was “inactive” throughout. The activity change, negative = inhibition in experiment [4] turned out to be 1.27%.
As to `C=C1/C(=C/C=C2\CCC[C@]3(C)[C@@H]([C@H](C)CCCC(O)(C(F)(F)F)C(F)(F)F)CC[C@@H]23)C[C@@H](O)C[C@@H]1O`, the Potency result in [1], in experiment [2] and in experiment [6] was “inactive” throughout.
Consider `CCC(O)c1ccccc1` (configuration not stated), for which the Potency result in [1], in [2], in [3] and in experiment [6] was “inactive” each time. Besides, the activity change, negative = inhibition in [4] was -0.957%.
As for `CC(C)CCCC(C)NC(C)C` (configuration not stated), the Potency entry in experiment [1], in [2], in experiment [3] and in experiment [5] was “inactive” in each case. Also, the activity change, negative = inhibition in experiment [4] is -25.3%.
As for `CN1CCN(CCCN2c3ccccc3Sc3ccccc32)CC1`, the Potency in experiment [1] is 28.2 µM (active); in [2], 31.6 µM (active); in experiment [3], 31.6 µM (active); in experiment [4], 31.6 µM (active).
Consider `NC(=O)C1CCCN1C(=O)C(Cc1cnc[nH]1)NC(=O)C1CCC(=O)N1` (configuration not stated), for which the Potency entry in experiment [1], in experiment [2], in [3], in experiment [6] and in experiment [4] was “inactive” in each case.
Turning to `CN(Cc1ccccc1)C(=O)[C@H](NC(=O)c1cc2cc(NC(=O)c3ccccc3-c3ccc(C(F)(F)F)cc3)ccc2n1C)c1ccccc1`, the Potency entry in [1], in experiment [2], in [3] and in experiment [6] was “inactive” in each case. Further, in experiment [4], the activity change, negative = inhibition was -7.12%.
With `C#C[C@]1(O)CC[C@@H]2[C@@H]3CCC4=CCCC[C@@H]4[C@H]3C(=C)C[C@@]21CC`, the Potency result in experiment [1], in experiment [2], in [3] and in [6] was “inactive” throughout. In addition, the activity change, negative = inhibition in experiment [4] amounted to 3.84%.
Turning to `CN(C)c1ccc(C(=C2C=CC(=[N+](C)C)C=C2)c2c(O)c(S(=O)(=O)[O-])cc3cc(S(=O)(=O)O)ccc23)cc1`, the Potency result in [1], in [2], in experiment [3] and in [6] was “inactive” each time. For the same compound, in [4], the activity change, negative = inhibition was -12.7%.
As to `O=C(O)CC(O)CC(O)/C=C/c1c(C2CC2)nc2ccccc2c1-c1ccc(F)cc1` (configuration not stated), the Potency entry in experiment [1], in [2], in [3] and in experiment [4] was “inactive” each time.
Regarding `CC(C)C[C@H](NC(=O)[C@@H](COC(C)(C)C)NC(=O)[C@H](Cc1ccc(O)cc1)NC(=O)[C@H](CO)NC(=O)[C@H](Cc1c[nH]c2ccccc12)NC(=O)[C@H](Cc1cnc[nH]1)NC(=O)[C@@H]1CCC(=O)N1)C(=O)N[C@@H](CCCN=C(N)N)C(=O)N1CCC[C@H]1C(=O)NNC(N)=O`, the Potency result in experiment [1], in [2], in experiment [3] and in experiment [6] was “inactive” each time. Besides, in [4], the activity change, negative = inhibition is -11.8% [at 27.1 µM].
Turning to `NCCCC[C@H](NC(=O)[C@@H]1CCCN1C(=O)[C@@H]1CSSC[C@H](N)C(=O)N[C@@H](Cc2ccc(O)cc2)C(=O)N[C@@H](Cc2ccccc2)C(=O)N[C@@H](CCC(N)=O)C(=O)N[C@@H](CC(N)=O)C(=O)N1)C(=O)NCC(N)=O`, the Potency entry in [1], in [2], in experiment [3] and in experiment [6] was “inactive” in each case. The activity change, negative = inhibition in experiment [4] is -25.1%.
In the case of `CCN(C)C(C)C(O)c1ccccc1` (configuration not stated), the Potency entry in experiment [1], in experiment [2], in [3], in experiment [6] and in experiment [7] was “inactive” each time. Also, the activity change, negative = inhibition in experiment [4] was -6%.
For the compound `CCCC(=O)O[C@]1(C(=O)COC(=O)CC)[C@@H](C)C[C@H]2[C@@H]3CCC4=CC(=O)C=C[C@]4(C)[C@@]3(F)[C@@H](O)C[C@@]21C`, the Potency result in experiment [1], in [2], in experiment [3], in [6] and in experiment [4] was “inactive” in each case.
Turning to `C=CCCCCCCCCC(=O)O[C@H]1CC[C@H]2[C@@H]3CCC4=CC(=O)C=C[C@]4(C)[C@H]3CC[C@]12C`, the Potency result in [1], in experiment [2], in [3], in experiment [6], in experiment [7] and in [8] was “inactive” throughout.
On to `CCOC(=O)Cc1ccc(-c2ccccc2)cc1`, for which the Potency result in experiment [1], in experiment [2], in [6] and in experiment [5] was “inactive” throughout.
As to `CN1C(CC(=O)c2ccccc2)CCCC1CC(O)c1ccccc1` (configuration not stated), the Potency entry in experiment [1], in [2], in [6] and in experiment [5] was “inactive” in each case. For the same compound, the Potency in experiment [9] is 3.83 µM (active).
Take `CC[C@H]1OC(=O)[C@H](C)[C@@H](O[C@H]2C[C@@](C)(OC)[C@@H](O)[C@H](C)O2)[C@H](C)[C@@H](O[C@@H]2O[C@H](C)C[C@H](N(C)C)[C@H]2O)[C@](C)(O)C[C@@H](C)CN(C)[C@H](C)[C@@H](O)[C@]1(C)O`: in experiment [10], the compound was called inactive. Also, the Potency result in [1], in experiment [2], in [6], in experiment [5] and in experiment [9] was “inactive” in each case. The Potency was 24.1 µM (active) in [11] and 12.6 µM (active) in experiment [4].
On to `CN(C(=O)/C=C/c1ccoc1)[C@@H]1CC[C@@]2(O)[C@H]3Cc4ccc(O)c5c4[C@@]2(CCN3CC2CC2)[C@H]1O5`, for which the Potency entry in [1], in [3], in experiment [6], in experiment [4] and in experiment [7] was “inactive” throughout.
As to `CC(C)OC(=O)[C@H](C)N[P@](=O)(CO[C@H](C)Cn1cnc2c(N)ncnc21)Oc1ccccc1`, the figures for the Potency in experiment [1], in experiment [11] and in [9] were 0.891 µM (active), 0.0108 µM (active) and 0.0096 µM (active), respectively. Moreover, the Potency result in experiment [3], in [6], in experiment [5], in [12] and in experiment [7] was “inactive” in each case. Besides, the activity change, negative = inhibition in experiment [4] is -96.1%.
